Results taken from the supplement of paper PMC10849652.
The full data set covers some 7,900 targets. This sample favours those with a hit. About 0.6% of all pairs of compound and target were hits.

These targets were tested with Cc1ncc(-c2ccnc(Nc3ccc(S(C)(=O)=O)cc3)n2)n1C(C)C (assay: log2 fold change, soluble protein after heating vs DMSO (PISA); higher = thermal stabilisation; K562 cells, 10 uM, 30 min; active = over 0.2 and 3.5 SD of the protein, either way, in both replicates (recomputed)).
Method in brief: (§1)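 K562 cells at 2×10^6 cells/mL were given 10 μM compound for 30 min. Aliquots then went through 3 min of heating across 48°C-58°C, were pooled, and were extracted in PBS with 0.5% NP-40 at 4°C, and the supernatant after 21,000xg for 90 min was quantified by TMTpro 16plex LC-MS/MS with channel sums equalised. Thermal stability relative to control samples, from duplicates, is given as log2 fold change.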

UniProt P32519, sequence (P32519 whole entry, looked up): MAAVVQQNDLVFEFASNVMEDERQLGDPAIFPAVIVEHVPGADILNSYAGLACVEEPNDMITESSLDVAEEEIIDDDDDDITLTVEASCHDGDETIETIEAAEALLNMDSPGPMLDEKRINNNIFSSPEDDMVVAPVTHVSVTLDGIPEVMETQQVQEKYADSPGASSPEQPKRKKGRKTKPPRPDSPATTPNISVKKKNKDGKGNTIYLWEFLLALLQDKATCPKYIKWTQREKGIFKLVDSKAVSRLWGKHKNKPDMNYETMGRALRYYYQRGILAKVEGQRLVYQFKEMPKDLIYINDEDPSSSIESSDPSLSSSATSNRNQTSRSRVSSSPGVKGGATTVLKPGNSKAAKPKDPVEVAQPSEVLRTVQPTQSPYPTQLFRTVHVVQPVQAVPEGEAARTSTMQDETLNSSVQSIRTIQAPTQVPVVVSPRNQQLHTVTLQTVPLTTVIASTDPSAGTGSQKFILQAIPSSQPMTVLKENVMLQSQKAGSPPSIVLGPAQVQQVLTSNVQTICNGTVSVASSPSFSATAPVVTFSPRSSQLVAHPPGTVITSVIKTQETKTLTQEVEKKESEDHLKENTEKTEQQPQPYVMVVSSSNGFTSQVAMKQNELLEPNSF
UniProt Q9H410, sequence (Q9H410 whole entry, looked up): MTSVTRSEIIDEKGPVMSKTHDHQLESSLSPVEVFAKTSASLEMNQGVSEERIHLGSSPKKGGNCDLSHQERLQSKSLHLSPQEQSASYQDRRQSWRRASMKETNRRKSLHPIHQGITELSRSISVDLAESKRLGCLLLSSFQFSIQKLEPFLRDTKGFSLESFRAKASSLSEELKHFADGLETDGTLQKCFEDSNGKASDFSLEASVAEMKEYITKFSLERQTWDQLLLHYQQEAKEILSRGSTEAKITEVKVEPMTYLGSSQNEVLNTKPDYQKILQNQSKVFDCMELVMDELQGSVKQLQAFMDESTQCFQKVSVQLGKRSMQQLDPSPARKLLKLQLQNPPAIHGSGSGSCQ
UniProt Q9H777, sequence (Q9H777 whole entry, looked up): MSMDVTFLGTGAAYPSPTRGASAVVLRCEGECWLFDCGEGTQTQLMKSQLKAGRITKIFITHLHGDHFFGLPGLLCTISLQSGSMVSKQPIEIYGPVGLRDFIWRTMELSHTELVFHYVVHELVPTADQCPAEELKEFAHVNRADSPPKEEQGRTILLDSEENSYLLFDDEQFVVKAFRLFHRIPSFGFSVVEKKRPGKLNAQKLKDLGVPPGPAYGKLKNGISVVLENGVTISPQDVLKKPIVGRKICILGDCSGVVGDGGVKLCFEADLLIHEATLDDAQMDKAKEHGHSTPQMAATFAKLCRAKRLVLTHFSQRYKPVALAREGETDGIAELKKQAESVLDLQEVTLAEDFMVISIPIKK
UniProt Q96GQ7, sequence (Q96GQ7 whole entry, looked up): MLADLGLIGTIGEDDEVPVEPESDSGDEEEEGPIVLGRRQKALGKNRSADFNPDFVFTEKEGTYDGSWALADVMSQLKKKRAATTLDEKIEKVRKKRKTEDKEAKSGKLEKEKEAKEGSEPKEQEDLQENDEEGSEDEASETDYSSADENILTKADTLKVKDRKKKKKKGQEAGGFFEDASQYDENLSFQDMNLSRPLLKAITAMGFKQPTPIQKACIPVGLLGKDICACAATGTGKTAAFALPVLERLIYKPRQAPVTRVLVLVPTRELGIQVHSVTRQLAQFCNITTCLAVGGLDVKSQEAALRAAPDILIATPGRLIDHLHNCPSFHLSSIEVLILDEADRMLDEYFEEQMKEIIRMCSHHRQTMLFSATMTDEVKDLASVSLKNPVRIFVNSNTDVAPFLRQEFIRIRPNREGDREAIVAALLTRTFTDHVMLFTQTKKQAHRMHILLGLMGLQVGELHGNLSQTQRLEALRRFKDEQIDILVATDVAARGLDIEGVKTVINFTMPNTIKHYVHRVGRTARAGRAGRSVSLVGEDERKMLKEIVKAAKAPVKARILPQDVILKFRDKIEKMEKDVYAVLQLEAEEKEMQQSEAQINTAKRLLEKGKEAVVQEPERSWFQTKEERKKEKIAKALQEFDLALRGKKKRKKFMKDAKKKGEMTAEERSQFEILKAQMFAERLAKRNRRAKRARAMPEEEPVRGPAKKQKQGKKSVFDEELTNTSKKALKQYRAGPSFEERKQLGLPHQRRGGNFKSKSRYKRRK
UniProt P68104, sequence (P68104 whole entry, looked up): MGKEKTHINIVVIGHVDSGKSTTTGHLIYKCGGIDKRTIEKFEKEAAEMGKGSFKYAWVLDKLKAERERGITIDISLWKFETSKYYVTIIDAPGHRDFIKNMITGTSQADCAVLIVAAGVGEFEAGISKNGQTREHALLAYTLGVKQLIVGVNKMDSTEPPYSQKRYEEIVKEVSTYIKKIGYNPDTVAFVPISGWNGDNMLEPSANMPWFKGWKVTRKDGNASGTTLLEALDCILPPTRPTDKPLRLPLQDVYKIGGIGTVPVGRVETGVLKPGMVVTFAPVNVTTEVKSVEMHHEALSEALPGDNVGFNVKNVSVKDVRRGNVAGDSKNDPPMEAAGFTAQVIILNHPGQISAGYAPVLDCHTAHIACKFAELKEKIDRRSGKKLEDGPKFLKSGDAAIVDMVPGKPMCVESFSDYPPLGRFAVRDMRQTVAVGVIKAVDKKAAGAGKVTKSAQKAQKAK
UniProt O43432, sequence (O43432 whole entry, looked up): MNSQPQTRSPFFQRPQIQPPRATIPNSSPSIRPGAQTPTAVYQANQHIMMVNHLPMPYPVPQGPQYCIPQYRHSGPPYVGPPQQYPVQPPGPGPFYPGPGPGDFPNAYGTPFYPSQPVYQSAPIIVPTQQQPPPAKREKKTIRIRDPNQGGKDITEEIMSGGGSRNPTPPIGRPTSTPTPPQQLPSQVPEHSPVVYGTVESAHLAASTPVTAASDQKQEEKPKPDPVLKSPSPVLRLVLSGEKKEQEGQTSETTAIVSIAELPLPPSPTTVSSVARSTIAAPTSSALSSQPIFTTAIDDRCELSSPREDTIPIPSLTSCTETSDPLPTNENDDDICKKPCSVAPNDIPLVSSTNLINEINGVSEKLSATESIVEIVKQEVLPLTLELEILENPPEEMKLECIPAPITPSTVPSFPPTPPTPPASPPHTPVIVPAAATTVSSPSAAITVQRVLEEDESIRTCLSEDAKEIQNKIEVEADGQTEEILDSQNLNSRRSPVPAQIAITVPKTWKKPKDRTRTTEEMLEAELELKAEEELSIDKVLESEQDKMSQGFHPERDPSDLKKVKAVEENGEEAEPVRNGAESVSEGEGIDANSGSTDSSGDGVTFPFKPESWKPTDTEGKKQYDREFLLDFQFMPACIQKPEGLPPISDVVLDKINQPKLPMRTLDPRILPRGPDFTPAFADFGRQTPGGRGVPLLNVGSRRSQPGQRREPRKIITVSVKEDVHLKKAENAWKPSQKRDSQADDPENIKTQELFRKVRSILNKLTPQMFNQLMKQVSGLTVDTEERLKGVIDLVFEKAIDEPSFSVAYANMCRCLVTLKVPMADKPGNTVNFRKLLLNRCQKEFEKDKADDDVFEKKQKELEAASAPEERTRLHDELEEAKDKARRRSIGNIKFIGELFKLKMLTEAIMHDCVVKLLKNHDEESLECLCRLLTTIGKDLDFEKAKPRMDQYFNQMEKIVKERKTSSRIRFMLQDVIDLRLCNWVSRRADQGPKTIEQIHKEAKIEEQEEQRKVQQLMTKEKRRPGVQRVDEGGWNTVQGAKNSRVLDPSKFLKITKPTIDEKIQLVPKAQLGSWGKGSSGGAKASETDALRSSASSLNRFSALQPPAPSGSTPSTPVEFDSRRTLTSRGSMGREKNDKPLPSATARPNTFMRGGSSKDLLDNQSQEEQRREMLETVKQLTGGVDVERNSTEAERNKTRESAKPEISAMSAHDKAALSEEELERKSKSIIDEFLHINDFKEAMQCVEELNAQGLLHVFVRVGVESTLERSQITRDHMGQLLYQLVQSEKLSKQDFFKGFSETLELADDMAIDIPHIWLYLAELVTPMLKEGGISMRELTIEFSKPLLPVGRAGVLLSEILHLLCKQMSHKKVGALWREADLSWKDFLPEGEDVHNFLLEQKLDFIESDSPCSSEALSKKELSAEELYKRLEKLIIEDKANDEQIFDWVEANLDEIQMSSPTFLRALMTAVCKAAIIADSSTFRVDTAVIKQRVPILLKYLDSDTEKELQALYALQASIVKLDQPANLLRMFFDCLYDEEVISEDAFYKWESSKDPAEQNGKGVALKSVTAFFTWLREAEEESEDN
UniProt Q86YN1, sequence (Q86YN1 whole entry, looked up): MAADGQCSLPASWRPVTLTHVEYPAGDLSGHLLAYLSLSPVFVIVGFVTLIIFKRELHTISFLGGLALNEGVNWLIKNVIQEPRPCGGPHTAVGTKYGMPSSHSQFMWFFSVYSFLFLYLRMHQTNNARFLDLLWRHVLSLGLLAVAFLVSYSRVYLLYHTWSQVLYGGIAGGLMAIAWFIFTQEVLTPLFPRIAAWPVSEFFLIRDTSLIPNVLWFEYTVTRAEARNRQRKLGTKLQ
UniProt Q6UX07, sequence (Q6UX07 whole entry, looked up): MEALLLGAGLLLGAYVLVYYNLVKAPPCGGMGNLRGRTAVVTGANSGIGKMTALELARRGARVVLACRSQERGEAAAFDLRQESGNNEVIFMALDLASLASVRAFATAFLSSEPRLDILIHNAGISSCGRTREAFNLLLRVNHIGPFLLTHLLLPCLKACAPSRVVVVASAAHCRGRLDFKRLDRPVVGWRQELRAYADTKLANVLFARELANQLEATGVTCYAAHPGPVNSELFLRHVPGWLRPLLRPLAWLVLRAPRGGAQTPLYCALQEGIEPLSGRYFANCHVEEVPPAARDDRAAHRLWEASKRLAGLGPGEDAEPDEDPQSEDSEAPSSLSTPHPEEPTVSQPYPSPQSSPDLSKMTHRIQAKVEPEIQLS
UniProt O75822, sequence (O75822 whole entry, looked up): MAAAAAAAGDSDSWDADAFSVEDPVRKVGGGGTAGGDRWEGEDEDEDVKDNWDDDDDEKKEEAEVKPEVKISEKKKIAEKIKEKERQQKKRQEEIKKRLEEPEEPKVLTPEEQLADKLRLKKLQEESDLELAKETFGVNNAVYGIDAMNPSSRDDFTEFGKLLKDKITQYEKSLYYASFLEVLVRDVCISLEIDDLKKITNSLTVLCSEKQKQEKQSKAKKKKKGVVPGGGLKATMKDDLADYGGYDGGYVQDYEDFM

log2 fold change, inactive:
DDX11 (UniProt Q96FC9) 0.098
EID1 (UniProt Q9Y6B2) -0.032
ELMO1 (UniProt Q92556) -0.001
DHRS13 (UniProt Q6UX07) -0.106
EIF3J isoform 2 (UniProt O75822) -0.013
ELF1 (UniProt P32519) 0.122
DOLPP1 (UniProt Q86YN1) -0.023
ENTPD7 (UniProt Q9NQZ7) 0.056
DDX46, A0A0C4DG89 0.032
DSN1 (UniProt Q9H410) 0.104
DCAF4 (UniProt Q8WV16) -0.093
FAM135A (UniProt Q9P2D6) -0.054
DDX27 (UniProt Q96GQ7) 0.3
EEF1A1 (UniProt P68104) 0.001
ELAC1 (UniProt Q9H777) -0.103
EIF4G3 isoform 3 (UniProt O43432) 0.052

Each target was assayed with Cn1cc(-c2ccc3c(c2)CCN3C(=O)Cc2cccc(C(F)(F)F)c2)c2c(N)ncnc21 in the same assay as above.
Method in brief: as §1

log2 fold change, inactive:
DCP2 (UniProt Q8IU60) -0.021
F2RL3 (UniProt Q96RI0) -0.051
FAM117B (UniProt Q6P1L5) -0.029
DHRS13 (UniProt Q6UX07) 0.021
CWF19L2 (UniProt Q2TBE0) -0.102
FAM193B (UniProt Q96PV7) 0.171
ELF1 (UniProt P32519) 0.003
DOLPP1 (UniProt Q86YN1) -0.045
DSN1 (UniProt Q9H410) 0.041
EEF2K (UniProt O00418) -0.108
EZH2 isoform 2 (UniProt Q15910) 0.055
DNAL1 (UniProt Q4LDG9) 0.186
EIF4G1 (UniProt Q04637) -0.032
EHBP1 (UniProt Q8NDI1) -0.076
DBNL (UniProt Q9UJU6) 0.308
CTSS (UniProt P25774) -0.07
DYNC1I2 isoform 2 (UniProt Q13409) -0.311
DDX27 (UniProt Q96GQ7) -0.313
EEF1A1 (UniProt P68104) 0.044
DNAJB1 (UniProt M0R128) -0.022
ELAC1 (UniProt Q9H777) -0.032
ELOVL7 (UniProt A1L3X0) -0.057
EIF4G3 isoform 3 (UniProt O43432) -0.073
DLK1 (UniProt P80370) -0.279
